Test results taken from ChEMBL document CHEMBL1961873, “Compounds: GSK PKIS; Assays: Nanosyn kinase panel” (2012).

Legend:
[1] = target: T1, Tyrosine-protein kinase ITK/TSK (Homo sapiens) (UniProt Q08881); conditions: at 1 µM;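 note: values are mean percent inhibition of ITK from the GSK PKIS screen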
T1 sequence (whole entry): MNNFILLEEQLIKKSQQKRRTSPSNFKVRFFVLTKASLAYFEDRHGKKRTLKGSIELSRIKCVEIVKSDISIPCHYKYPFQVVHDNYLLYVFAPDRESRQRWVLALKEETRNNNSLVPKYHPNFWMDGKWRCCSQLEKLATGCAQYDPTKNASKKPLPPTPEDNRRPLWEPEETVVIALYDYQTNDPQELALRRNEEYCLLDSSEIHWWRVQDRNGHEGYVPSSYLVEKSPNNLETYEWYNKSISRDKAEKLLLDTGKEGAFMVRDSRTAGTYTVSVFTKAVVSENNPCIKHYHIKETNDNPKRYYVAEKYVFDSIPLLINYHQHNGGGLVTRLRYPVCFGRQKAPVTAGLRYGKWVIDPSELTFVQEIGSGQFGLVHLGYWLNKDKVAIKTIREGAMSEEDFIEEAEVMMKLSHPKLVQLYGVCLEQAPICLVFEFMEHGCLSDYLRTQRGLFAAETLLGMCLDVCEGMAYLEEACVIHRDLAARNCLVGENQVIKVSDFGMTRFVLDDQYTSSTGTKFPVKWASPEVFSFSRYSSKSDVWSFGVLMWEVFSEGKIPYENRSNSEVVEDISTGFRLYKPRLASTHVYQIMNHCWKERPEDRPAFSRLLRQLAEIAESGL

[2] = target: Tyrosine-protein kinase JAK1 (Homo sapiens) (UniProt P23458); conditions: at 0.1 µM
Chain of Tyrosine-protein kinase JAK1 (Homo sapiens) (P23458 whole entry): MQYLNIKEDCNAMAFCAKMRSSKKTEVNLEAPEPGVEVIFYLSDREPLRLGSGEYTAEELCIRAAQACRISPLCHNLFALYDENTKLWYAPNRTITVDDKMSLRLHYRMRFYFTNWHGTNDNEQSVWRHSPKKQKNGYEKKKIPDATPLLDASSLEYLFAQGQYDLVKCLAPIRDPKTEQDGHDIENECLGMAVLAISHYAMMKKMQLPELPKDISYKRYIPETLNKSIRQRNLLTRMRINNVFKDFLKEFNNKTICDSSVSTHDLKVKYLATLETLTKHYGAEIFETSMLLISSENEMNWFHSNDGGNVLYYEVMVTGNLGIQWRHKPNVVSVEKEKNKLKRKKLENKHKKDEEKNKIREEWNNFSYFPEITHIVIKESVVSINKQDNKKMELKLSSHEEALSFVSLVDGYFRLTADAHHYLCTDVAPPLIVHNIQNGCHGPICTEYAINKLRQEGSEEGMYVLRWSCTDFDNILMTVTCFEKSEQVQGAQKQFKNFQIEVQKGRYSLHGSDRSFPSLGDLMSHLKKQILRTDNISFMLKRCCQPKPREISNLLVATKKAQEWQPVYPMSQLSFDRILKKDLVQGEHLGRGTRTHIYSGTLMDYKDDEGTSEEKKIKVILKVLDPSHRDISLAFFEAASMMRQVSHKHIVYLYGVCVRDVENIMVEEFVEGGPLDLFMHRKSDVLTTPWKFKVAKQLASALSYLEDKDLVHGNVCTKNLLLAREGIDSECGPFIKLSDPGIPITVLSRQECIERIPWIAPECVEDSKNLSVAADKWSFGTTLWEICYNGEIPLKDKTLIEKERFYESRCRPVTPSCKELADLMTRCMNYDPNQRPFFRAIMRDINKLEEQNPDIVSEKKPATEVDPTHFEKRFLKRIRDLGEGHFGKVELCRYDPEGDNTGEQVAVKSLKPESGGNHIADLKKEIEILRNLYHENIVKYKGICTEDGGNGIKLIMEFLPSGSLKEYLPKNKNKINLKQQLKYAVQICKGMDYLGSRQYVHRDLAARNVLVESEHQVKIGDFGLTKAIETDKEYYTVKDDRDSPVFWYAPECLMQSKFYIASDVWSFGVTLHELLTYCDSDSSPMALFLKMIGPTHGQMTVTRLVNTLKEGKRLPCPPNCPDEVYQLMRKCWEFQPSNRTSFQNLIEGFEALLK

[3] = target: Tyrosine-protein kinase JAK1 (Homo sapiens) (UniProt P23458); conditions: at 1 µM
[4] = target: Tyrosine-protein kinase JAK2 (Homo sapiens) (UniProt O60674); conditions: at 0.1 µM
[5] = target: Tyrosine-protein kinase JAK2 (Homo sapiens) (UniProt O60674); conditions: at 1 µM
[6] = target: T2, Tyrosine-protein kinase JAK3 (Homo sapiens) (UniProt P52333); conditions: at 0.1 µM
T2 sequence (whole entry): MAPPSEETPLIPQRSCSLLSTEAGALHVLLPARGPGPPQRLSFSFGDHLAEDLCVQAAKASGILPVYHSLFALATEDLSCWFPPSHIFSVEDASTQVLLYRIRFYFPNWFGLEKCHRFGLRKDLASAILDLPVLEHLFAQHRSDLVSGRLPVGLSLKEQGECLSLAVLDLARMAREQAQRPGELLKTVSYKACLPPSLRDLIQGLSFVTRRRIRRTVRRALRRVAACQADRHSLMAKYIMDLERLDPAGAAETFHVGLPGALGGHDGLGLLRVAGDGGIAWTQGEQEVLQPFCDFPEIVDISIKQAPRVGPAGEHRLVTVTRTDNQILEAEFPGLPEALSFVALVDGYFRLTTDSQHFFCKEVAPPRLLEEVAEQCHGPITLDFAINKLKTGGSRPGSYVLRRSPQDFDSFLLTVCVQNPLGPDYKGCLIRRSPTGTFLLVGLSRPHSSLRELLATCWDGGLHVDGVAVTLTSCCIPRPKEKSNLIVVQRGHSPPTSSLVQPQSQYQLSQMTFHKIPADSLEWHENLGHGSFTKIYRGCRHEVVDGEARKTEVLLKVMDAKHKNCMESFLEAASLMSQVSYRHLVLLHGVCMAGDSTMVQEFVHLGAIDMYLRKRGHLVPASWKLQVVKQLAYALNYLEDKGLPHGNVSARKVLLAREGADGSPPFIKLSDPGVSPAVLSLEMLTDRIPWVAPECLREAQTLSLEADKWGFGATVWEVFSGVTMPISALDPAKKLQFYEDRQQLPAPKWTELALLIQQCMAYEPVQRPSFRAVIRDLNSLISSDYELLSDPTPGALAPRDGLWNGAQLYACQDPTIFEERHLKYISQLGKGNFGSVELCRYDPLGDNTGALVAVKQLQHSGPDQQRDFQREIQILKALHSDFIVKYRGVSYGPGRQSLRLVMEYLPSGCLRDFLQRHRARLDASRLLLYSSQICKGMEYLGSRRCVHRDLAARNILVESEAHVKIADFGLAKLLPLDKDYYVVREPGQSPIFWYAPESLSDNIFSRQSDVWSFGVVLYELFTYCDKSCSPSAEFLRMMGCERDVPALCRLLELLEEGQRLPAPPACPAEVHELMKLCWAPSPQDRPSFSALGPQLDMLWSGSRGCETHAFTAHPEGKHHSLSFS

[7] = target: T2, Tyrosine-protein kinase JAK3 (Homo sapiens); conditions: at 1 µM
[8] = target: Vascular endothelial growth factor receptor 2 (Homo sapiens) (UniProt P35968); conditions: at 0.1 µM
Chain of Vascular endothelial growth factor receptor 2 (Homo sapiens) (P35968 whole entry): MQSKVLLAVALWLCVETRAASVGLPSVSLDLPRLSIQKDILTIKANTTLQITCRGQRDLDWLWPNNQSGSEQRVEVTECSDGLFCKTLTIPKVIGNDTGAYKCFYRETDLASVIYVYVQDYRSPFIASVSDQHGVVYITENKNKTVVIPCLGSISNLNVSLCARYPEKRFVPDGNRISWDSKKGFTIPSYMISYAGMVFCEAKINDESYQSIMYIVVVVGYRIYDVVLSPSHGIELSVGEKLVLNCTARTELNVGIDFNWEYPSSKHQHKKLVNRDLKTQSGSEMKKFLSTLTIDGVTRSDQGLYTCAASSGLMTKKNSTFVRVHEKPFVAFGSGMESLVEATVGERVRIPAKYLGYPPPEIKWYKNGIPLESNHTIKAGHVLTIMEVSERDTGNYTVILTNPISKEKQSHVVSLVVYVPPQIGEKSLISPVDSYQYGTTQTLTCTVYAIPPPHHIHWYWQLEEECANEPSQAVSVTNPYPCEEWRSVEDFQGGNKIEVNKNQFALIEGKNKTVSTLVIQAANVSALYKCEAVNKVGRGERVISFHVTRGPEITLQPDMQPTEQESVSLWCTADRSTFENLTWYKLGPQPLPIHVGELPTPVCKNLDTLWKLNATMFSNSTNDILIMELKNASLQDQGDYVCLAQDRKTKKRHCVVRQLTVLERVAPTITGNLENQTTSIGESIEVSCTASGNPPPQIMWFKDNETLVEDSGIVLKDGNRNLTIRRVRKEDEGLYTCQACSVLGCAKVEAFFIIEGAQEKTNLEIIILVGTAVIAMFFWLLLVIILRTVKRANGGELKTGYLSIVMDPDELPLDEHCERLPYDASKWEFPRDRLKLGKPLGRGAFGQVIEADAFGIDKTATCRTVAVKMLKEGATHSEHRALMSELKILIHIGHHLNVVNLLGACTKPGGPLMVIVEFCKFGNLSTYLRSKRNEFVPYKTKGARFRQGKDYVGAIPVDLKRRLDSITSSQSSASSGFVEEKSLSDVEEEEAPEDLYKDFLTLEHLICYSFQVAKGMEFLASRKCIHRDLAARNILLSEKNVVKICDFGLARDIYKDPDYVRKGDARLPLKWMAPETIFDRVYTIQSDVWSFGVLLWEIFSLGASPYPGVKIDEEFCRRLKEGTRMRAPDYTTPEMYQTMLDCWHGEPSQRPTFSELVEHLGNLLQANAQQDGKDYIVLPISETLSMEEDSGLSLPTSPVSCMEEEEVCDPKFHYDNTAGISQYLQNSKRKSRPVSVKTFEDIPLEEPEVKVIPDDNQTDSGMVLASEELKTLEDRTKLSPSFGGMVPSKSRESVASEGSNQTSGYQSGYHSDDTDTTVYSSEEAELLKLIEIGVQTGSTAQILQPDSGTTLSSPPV

[9] = target: Vascular endothelial growth factor receptor 2 (Homo sapiens) (UniProt P35968); conditions: at 1 µM
[10] = target: Mast/stem cell growth factor receptor Kit (Homo sapiens) (UniProt P10721); conditions: at 0.1 µM
Chain of Mast/stem cell growth factor receptor Kit (Homo sapiens) (P10721 whole entry): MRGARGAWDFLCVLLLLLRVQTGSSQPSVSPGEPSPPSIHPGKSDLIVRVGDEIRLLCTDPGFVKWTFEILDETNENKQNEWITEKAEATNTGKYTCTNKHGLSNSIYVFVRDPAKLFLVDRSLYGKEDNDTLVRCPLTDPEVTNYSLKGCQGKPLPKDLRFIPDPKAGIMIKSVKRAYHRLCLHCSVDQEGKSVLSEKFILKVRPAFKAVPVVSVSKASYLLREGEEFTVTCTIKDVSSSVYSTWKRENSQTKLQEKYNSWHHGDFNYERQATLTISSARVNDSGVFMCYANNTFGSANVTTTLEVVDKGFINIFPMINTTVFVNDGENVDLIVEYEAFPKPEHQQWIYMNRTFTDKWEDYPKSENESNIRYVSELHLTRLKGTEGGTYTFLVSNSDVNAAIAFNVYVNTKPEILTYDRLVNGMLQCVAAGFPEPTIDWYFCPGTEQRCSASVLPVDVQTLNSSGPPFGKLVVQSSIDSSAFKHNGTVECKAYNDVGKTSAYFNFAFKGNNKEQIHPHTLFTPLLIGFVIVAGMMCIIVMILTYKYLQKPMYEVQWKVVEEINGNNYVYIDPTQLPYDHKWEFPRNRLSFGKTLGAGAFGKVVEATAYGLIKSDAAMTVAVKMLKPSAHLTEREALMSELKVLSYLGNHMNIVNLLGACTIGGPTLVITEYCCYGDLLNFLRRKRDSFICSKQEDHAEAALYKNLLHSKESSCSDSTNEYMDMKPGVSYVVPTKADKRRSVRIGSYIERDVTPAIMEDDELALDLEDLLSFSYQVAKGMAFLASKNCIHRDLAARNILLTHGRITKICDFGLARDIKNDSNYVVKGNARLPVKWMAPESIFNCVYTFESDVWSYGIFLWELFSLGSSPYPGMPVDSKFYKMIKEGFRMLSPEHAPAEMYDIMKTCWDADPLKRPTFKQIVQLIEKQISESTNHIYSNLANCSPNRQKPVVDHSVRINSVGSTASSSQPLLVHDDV

[11] = target: Mast/stem cell growth factor receptor Kit (Homo sapiens) (UniProt P10721); conditions: at 1 µM
[12] = tested on: Mast/stem cell growth factor receptor Kit (Homo sapiens), P10721 [D816V]; conditions: at 0.1 µM
Chain of Mast/stem cell growth factor receptor Kit (Homo sapiens), P10721 [D816V] (P10721 whole entry D816V): as the sequence (P10721 whole entry) above, with D816V counted along it

[13] = tested on: Mast/stem cell growth factor receptor Kit (Homo sapiens), P10721 [D816V]; conditions: at 1 µM
[14] = tested on: Mast/stem cell growth factor receptor Kit (Homo sapiens), P10721 [T670I]; conditions: at 0.1 µM
Chain of Mast/stem cell growth factor receptor Kit (Homo sapiens), P10721 [T670I] (P10721 whole entry T670I): as the sequence (P10721 whole entry) above, with T670I counted along it

[15] = tested on: Mast/stem cell growth factor receptor Kit (Homo sapiens), P10721 [T670I]; conditions: at 1 µM
[16] = tested on: Mast/stem cell growth factor receptor Kit (Homo sapiens), P10721 [V560G]; conditions: at 0.1 µM
Chain of Mast/stem cell growth factor receptor Kit (Homo sapiens), P10721 [V560G] (P10721 whole entry V560G): as the sequence (P10721 whole entry) above, with V560G counted along it

[17] = tested on: Mast/stem cell growth factor receptor Kit (Homo sapiens), P10721 [V560G]; conditions: at 1 µM
[18] = target: Tyrosine-protein kinase Lck (Homo sapiens) (UniProt P06239); conditions: at 0.1 µM
Chain of Tyrosine-protein kinase Lck (Homo sapiens) (P06239 2-509 limits assumed): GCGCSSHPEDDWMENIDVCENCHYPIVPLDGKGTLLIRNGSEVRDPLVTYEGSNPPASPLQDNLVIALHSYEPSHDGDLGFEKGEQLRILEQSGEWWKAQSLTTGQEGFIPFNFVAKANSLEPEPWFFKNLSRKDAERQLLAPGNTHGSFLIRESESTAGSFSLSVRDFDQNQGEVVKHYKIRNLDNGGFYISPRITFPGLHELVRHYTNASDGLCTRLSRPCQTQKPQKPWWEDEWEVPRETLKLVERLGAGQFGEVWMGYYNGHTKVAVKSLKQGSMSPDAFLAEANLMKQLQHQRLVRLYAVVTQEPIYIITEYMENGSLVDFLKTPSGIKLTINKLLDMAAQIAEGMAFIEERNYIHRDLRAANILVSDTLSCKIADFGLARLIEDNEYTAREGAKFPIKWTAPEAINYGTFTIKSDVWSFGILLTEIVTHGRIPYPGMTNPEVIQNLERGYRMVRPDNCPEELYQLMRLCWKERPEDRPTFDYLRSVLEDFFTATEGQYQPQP

[19] = target: Tyrosine-protein kinase Lck (Homo sapiens) (UniProt P06239); conditions: at 1 µM
[20] = target: Leukocyte tyrosine kinase receptor (Homo sapiens) (UniProt P29376); conditions: at 0.1 µM
Chain of Leukocyte tyrosine kinase receptor (Homo sapiens) (P29376 whole entry): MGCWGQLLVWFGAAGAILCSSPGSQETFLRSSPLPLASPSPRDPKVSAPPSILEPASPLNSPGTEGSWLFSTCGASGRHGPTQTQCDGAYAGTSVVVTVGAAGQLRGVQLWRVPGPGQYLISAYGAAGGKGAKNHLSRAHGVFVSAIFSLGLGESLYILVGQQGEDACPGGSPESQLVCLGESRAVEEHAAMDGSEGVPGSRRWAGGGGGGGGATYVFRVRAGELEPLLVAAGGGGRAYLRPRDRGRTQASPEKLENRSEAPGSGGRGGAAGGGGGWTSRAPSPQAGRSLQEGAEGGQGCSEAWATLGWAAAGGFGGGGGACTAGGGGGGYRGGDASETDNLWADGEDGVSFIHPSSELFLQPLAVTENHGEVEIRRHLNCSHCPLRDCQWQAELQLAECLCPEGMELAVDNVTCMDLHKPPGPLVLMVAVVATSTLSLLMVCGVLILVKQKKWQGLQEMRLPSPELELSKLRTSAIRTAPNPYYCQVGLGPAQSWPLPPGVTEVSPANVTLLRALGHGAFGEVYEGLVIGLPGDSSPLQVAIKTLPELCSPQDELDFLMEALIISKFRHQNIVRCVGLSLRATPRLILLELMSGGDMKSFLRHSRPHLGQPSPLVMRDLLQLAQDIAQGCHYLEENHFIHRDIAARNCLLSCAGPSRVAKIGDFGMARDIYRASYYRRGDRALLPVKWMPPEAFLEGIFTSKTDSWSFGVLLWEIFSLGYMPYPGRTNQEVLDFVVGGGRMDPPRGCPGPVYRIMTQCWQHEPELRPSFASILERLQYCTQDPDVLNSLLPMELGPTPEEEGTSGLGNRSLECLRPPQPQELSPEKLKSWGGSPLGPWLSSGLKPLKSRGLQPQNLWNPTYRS

Row | SMILES | inhibition [1] [%] | inhibition [2] [%] | inhibition [3] [%] | inhibition [4] [%] | inhibition [5] [%] | inhibition [6] [%] | inhibition [7] [%] | inhibition [8] [%] | inhibition [9] [%] | inhibition [10] [%] | inhibition [11] [%] | inhibition [12] [%] | inhibition [13] [%] | inhibition [14] [%] | inhibition [15] [%] | inhibition [16] [%] | inhibition [17] [%] | inhibition [18] [%] | inhibition [19] [%] | inhibition [20] [%]
1 | c1cc(-c2cnn3nc(N4CCOCC4)ccc23)nc(NC2CC2)n1 | 3.22 | 0.54 | -6.96 | 2.21 | 1.85 | -1.14 | -0.05 | 12.9 | 48 | 6.83 | 20.9 | 0.53 | 4.82 | 7.12 | 3.28 | 4.27 | 5 | 1.31 | 3.4 | 2.15
2 | COc1ccc(-c2oc3ncnc(N)c3c2-c2ccc(NC(=O)Nc3cc(C(F)(F)F)ccc3F)cc2)cc1 | 40.8 | 14.6 | 43.3 | 2.04 | 14.4 | 1.04 | 3.12 | 75.4 | 73.7 | 37.9 | 96 | 2.85 | 5.19 | 11.8 | 88.3 | 25.5 | 78.6 | 21.1 | 83.9 | 4.21
3 | NS(=O)(=O)c1ccc(N/N=C2\C(=O)Nc3ccc4ncccc4c32)cc1 | 18.5 | 2.63 | 17.3 | 1.52 | 22.4 | 14.2 | 67.7 | 61.6 | 88.6 | 63.8 | 90.7 | 5.95 | 23.6 | 10.2 | 69.4 | 3.66 | 36.8 | 5.5 | 30.1 | 2.17
4 | CCCN1CCC(c2ccc(Nc3nc(Nc4cc(F)ccc4C(N)=O)c4cc[nH]c4n3)c(OC)c2)CC1 | 7.34 | 2.55 | 20.8 | 0.71 | 2.85 | -0.92 | 0.07 | 6.99 | 18.6 | 7.64 | 23.6 | 7.89 | 4.96 | 4.05 | 8.96 | -2.53 | 1.43 | 2.44 | 9.44 | 94.6
5 | Nc1nc(-c2cccc(Cl)c2)c(-c2ccc3ncccc3n2)s1 | 1.36 | 2.71 | 14.3 | 0.64 | 0.69 | -2.58 | -0.69 | 33.1 | 67.4 | 5.86 | 7.87 | 1.78 | 8.71 | 4.73 | 6.56 | -0.42 | -0.36 | 2.31 | 8.23 | 6.27
6 | CC(C)COC(=O)c1ccc2c(c1)/C(=C/Nc1ccc(S(N)(=O)=O)cc1)C(=O)N2 | 5.29 | 0.07 | 12.7 | -0.31 | 12.3 | 2.41 | 45.5 | 40.4 | 71.5 | -0.74 | 24.6 | 2.4 | 35.2 | -2.43 | 6.53 | 2.21 | 5.62 | 0.55 | 13.9 | 0.07
